Test results as given in the supplement of paper PMC3724861.
Many of the other results were omitted from the sample, so hits are more common in it than they were. No count for the full screen is at hand.

test system: T1, Caupolican (Caup) homeodomain DNA-binding domain; experiment: PBM E-score (8-mer, recovered from the published 9-mer minima) (E-score (dimensionless, -0.5 to 0.5)); Drosophila protein; higher = stronger relative binding preference, active = 0.31 or more
T1 sequence: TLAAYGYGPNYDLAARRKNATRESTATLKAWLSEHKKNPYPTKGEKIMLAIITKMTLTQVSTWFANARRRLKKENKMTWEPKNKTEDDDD
In short: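 Caup's homeodomain DNA-binding domain (residues 214-303) was produced by in vitro transcription and translation and applied at 100 nM to custom-designed protein binding microarrays. Each value is an enrichment score giving relative binding preference for a short DNA word; higher means stronger. Published 9-mer scores were the minimum of their two constituent 8-mer scores, and the 8-mer values were recovered from those minima. A cutoff of 0.31 marks candidate binding sequences.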

Sequence	PBM E-score
ATCGTACA	0.349 (active)
CTTCCGCA	-0.0665 (inactive)
GAGTTACA	0.215 (inactive)
AACAATGG	0.198 (inactive)
AAAACAAT	0.177 (inactive)
AACATGAT	≥ 0.424 (active)
TTATACAA	0.28 (inactive)
ACAAGGTG	0.255 (inactive)
AAAAGCCT	-0.0858 (inactive)
AATGATAA	0.141 (inactive)
AACAATGA	0.244 (inactive)
CTCATAAG	0.0492 (inactive)
TGACAGCA	0.185 (inactive)
AGGGCGTC	-0.192 (inactive)
ACACGACA	≥ 0.386 (active)
ACAAACAC	0.301 (inactive)
ATAGCTCG	-0.0531 (inactive)
GGTCTCCA	-0.147 (inactive)
TGATGTAA	0.36 (active)
ATAACAGA	0.171 (inactive)
CCTTAAGG	-0.154 (inactive)
AAAGATTT	-0.00222 (inactive)
ACCCAAGC	-0.122 (inactive)

Sequence	PBM E-score
AAATGTAA	0.277 (inactive)
AATCCCTA	0.0149 (inactive)
AGATTAGG	0.00061 (inactive)
AGCGACAT	0.325 (active)
TCTTACAA	0.246 (inactive)
AGCGTCTA	-0.0661 (inactive)
ATTTTCCC	-0.00887 (inactive)
ATCTGTGC	0.0661 (inactive)
ACATACAC	0.352 (active)
GTGTACAA	0.396 (active)
ATGTCAAC	0.324 (active)
ATCATGGG	-0.0312 (inactive)
TACATTCA	0.232 (inactive)
TCTGTTCA	0.0822 (inactive)
CCACGATA	0.0391 (inactive)
ACACGAAG	0.174 (inactive)
ACATGATG	0.351 (active)
TAAACGCA	0.034 (inactive)
GGGTGTGA	-0.0838 (inactive)
CAAGGACG	-0.0604 (inactive)
AAGCATGG	0.00906 (inactive)
GCTGTACA	0.268 (inactive)
CACGGTCC	-0.0957 (inactive)

Sequence	PBM E-score
ATTTCCTG	0.0432 (inactive)
AGAGGTGG	-0.107 (inactive)
TCAAGCAA	0.0149 (inactive)
AATGTAAT	0.303 (inactive)
AATGTCAC	0.303 (inactive)
TACGAACA	0.31 (active)
CCAACACG	0.237 (inactive)
AATGCATA	0.0394 (inactive)
CACTTCCG	-0.121 (inactive)
CCATGCTA	0.102 (inactive)
CTATGTTC	0.31 (inactive)
GCTTGTCC	0.305 (inactive)
ACAAGAAT	0.307 (inactive)
ACAACAAA	0.323 (active)
ACATGAAA	0.314 (active)
CTGCGTGA	-0.0361 (inactive)
ACAAGCAA	0.341 (active)
AAACATAT	0.325 (active)
ATGTTAAC	0.377 (active)
ATATATAC	0.181 (inactive)
GTCAACCA	0.0944 (inactive)
